Test [1] deals with ATP-dependent 6-phosphofructokinase (Trypanosoma brucei brucei) (UniProt O15648). The experiment in a line: qHTS Assay to Find Inhibitors of T. brucei phosphofructokinase: hit validation (AID 492961).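 Note: luminescence reports ADP formed as PFK phosphorylates fructose-6-phosphate with ATP; % is set by controls: 0 for no effect and ±100 for the full control effect.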 The method in brief: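 Percent activity derived from corrected luminescence, normalized between 0x and 1x enzyme controls, then fitted to concentration-response curves. Conditions: 1.25 nM PFK, 0.1 mM ATP, 0.5 mM F6P, 45 min RT.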
On the technique in general: In qHTS, concentration-response curves come from the screen itself.

Test [2] is described as follows: qHTS profiling for inhibitors of Plasmodium falciparum proliferation (AID 504749).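 For activity, negative = inhibition: 0% = DMSO vehicle and full inhibition = artemisinin control.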 For all read-outs here: nearly all actives have a fitted effect of over 60% in size. Note: potency is the fitted concentration of half-maximal effect. As to conditions: P. falciparum in erythrocytes, SYBR Green DNA, 72 h; for activity, negative = inhibition: at 28.7 µM (top of the series). In outline: (§1)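 P. falciparum-infected erythrocytes (0.3% parasitemia, 2.5% hematocrit final) were exposed to compounds for 72 h at 37 C in 5% CO2, then lysed with SYBR Green buffer overnight at room temperature; parasite DNA fluorescence was normalized to artemisinin and DMSO controls.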

Test [3] deals with 3D7. The test is described as above. The note with it: P. falciparum in erythrocytes, SYBR Green DNA, 72 h; series mostly up to 28.7 µM. The method in brief:
as §1

Test [4] has as its system 7G8. The description is as above. As to conditions: P. falciparum in erythrocytes, SYBR Green DNA, 72 h; series mostly up to 28.7 µM. The method in brief:
as §1

Test [5] deals with AS120. The description is as above. The note with it: P. falciparum in erythrocytes, SYBR Green DNA, 72 h; series mostly up to 28.7 µM. In outline:
as §1

In test [6] the test system is ATS189. The description is as above. As to conditions: P. falciparum in erythrocytes, SYBR Green DNA, 72 h; series mostly up to 28.7 µM. In outline: as §1
In test [7] the test system is CP185. The test is described as above. As to conditions: P. falciparum in erythrocytes, SYBR Green DNA, 72 h; series mostly up to 28.7 µM. The method in brief:
as §1

Test [8] relates to CP191. The description is as above. The note with it: P. falciparum in erythrocytes, SYBR Green DNA, 72 h; series mostly up to 28.7 µM. The method in brief:
as §1

The subject of test [9] is CP192. The test is described as above. As to conditions: P. falciparum in erythrocytes, SYBR Green DNA, 72 h; series mostly up to 28.7 µM. The method in brief: as §1
Test [10] has as its system CP194. The test is described as above. As to conditions: P. falciparum in erythrocytes, SYBR Green DNA, 72 h; series mostly up to 28.7 µM. The method in brief: as §1
The subject of test [11] is CP201. The description is as above. The note with it: P. falciparum in erythrocytes, SYBR Green DNA, 72 h; series mostly up to 28.7 µM. In outline:
as §1

Test [12] deals with CP203. Described as above. The note with it: P. falciparum in erythrocytes, SYBR Green DNA, 72 h; series mostly up to 28.7 µM. In outline:
as §1

The test system of test [13] is CP237. The description is as above. The note with it: P. falciparum in erythrocytes, SYBR Green DNA, 72 h; series mostly up to 28.7 µM. The method in brief:
as §1

Test [14] has as its system CP238. Described as above. The note with it: P. falciparum in erythrocytes, SYBR Green DNA, 72 h; series mostly up to 28.7 µM. The method in brief: as §1
For test [15], the system named is CP247. The description is as above. The note with it: P. falciparum in erythrocytes, SYBR Green DNA, 72 h; series mostly up to 28.7 µM. The method in brief: as §1
For test [16], the system named is CP286. The test is described as above. As to conditions: P. falciparum in erythrocytes, SYBR Green DNA, 72 h; series mostly up to 28.7 µM. The method in brief:
as §1

Test [17] concerns DFO2036. Described as above. The note with it: P. falciparum in erythrocytes, SYBR Green DNA, 72 h; series mostly up to 28.7 µM. The method in brief:
as §1

For test [18], the system named is DIV30. Described as above. As to conditions: P. falciparum in erythrocytes, SYBR Green DNA, 72 h; series mostly up to 28.7 µM. In outline: as §1
For test [19], the system named is HB3. The description is as above. As to conditions: P. falciparum in erythrocytes, SYBR Green DNA, 72 h; series mostly up to 28.7 µM. The method in brief:
as §1

The test system of test [20] is P94_40. The description is as above. As to conditions: P. falciparum in erythrocytes, SYBR Green DNA, 72 h; series mostly up to 28.7 µM. The method in brief: as §1

Inconclusive results are not listed. Values without a mark were called inactive. The source made the active and inactive calls. Calls come from the whole dose curve; as a rule, active = well fitted curve in the direction sought with a large enough effect; inconclusive = small, poorly fitted or top-dose-only effect, or another doubt; inactive = no such curve, though single readings can be large; an effect the other way counts as inactive or inconclusive.

Chain of ATP-dependent 6-phosphofructokinase (Trypanosoma brucei brucei) (O15648 whole entry, looked up): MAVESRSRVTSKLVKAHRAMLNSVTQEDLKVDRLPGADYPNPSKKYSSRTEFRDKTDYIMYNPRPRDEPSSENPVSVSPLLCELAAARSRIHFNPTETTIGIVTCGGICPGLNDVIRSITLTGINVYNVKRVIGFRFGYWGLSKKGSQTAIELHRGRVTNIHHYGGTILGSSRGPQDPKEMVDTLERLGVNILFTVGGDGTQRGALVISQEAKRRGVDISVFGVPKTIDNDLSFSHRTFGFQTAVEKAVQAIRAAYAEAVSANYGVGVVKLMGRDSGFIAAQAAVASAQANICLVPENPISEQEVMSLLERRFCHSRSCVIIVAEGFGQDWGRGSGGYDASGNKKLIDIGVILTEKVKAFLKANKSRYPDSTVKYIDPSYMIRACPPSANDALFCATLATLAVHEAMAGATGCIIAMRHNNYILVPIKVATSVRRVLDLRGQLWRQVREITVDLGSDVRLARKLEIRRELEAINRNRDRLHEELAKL

With `CN[C@H](C)CCC=C(C)C`, in test [1], the Potency entry is “inactive”. The Potency in test [2] (parasite line A) was 355 nM (active); in test [2] (parasite line B), 141 nM (active); in test [3] it was 316 nM (active); in test [4] it was 50.1 nM (active); in test [5], 224 nM (active); in [6] it was 282 nM (active). Further, the Potency is 708 nM (active) in test [7]; 708 nM (active) in test [8]; 953 nM (active) in test [9]; 675 nM (active) in test [10]; 2130 nM (active) in test [11]; 601 nM (active) in test [12]. Moreover, the Potency in test [13] is 199 nM (active); in [14] it was 355 nM (active); in test [15], 398 nM (active); in test [16], 398 nM (active); in [17], 398 nM (active); in test [18] it was 135 nM (active). Besides, the Potency in test [19] was 199 nM (active); in test [20], 178 nM (active).

Regarding `NC(=O)NC(CCC(=O)O)C(=O)O` (centres undefined), the Potency entry in test [1], in test [3], in test [4], in test [5], in [6] and in [7] was “inactive” in each case. Besides, the Potency result in test [8], in [9], in test [10], in [11], in [12] and in test [13] was “inactive” throughout. The Potency entry in [14], in test [15], in [16], in test [17], in test [18] and in [19] was “inactive” each time. In test [20], the Potency entry was “inactive”. Moreover, the activity, negative = inhibition was -0.405% in test [2] (parasite line A) and 3.49% in test [2] (parasite line B).

Consider `Cc1onc(-c2c(F)cccc2Cl)c1C(=O)NC1C(=O)N2C1SC(C)(C)C2C(=O)O` (centres undefined), for which the Potency result in test [1], in test [3], in test [4], in [5], in test [6] and in test [7] was “inactive” throughout. Besides, the Potency entry in [8], in [9], in test [10], in [11], in test [12] and in test [13] was “inactive” in each case. The Potency entry in test [14], in [15], in test [16], in [17], in test [18] and in [19] was “inactive” throughout. In addition, the Potency result in test [20] is “inactive”. Moreover, the activity, negative = inhibition in [2] (parasite line A) was 3.14%; in test [2] (parasite line B) it was -4.31%.

In the case of `OCC1O[C@H](Oc2ccc(O)cc2)C(O)C(O)C1O` (some centres undefined), the Potency entry in [1], in [3], in [4], in test [5], in test [6] and in [7] was “inactive” in each case. In addition, the Potency result in [8], in [9], in test [10], in test [11], in [12] and in test [13] was “inactive” in each case. The Potency entry in [14], in [15], in test [16], in test [17], in [18] and in test [19] was “inactive” throughout. Also, the Potency result in test [20] is “inactive”. Further, the activity, negative = inhibition is -4.75% in test [2] (parasite line A) and 1.5% in test [2] (parasite line B).

`OCC1OC(O)C(O)C(O)C1O` (centres undefined): the Potency entry in [1], in [3], in test [4], in test [5], in test [6] and in [7] was “inactive” throughout. For the same molecule, the Potency entry in test [8], in test [9], in test [10], in test [11], in test [12] and in [13] was “inactive” each time. The Potency result in test [14], in [15], in test [16], in test [17], in [18] and in test [19] was “inactive” throughout. The Potency entry in test [20] is “inactive”. The activity, negative = inhibition in [2] (parasite line A) is -3.4%; in test [2] (parasite line B), 8.64%.

Take `C[S+](C)CC[C@H](N)C(=O)O`: the Potency entry in [1], in [3], in test [4], in test [5], in test [6] and in test [7] was “inactive” each time. The Potency result in test [8], in test [9], in test [10], in test [11], in [12] and in [13] was “inactive” in each case. The Potency result in test [14], in test [15], in [16], in test [17], in test [18] and in [19] was “inactive” throughout. Besides, the Potency result in test [20] is “inactive”. The activity, negative = inhibition in [2] (parasite line A) is 2.14%; in test [2] (parasite line B) it was 12.4%.

Consider `COc1cc2c(cc1O)CCN[C@@]21CS[C@H]2c3c(OC(C)=O)c(C)c4c(c3C(COC1=O)N1C2C2c3c(cc(C)c(OC)c3O)CC([C@@H]1O)N2C)OCO4` (some centres undefined), for which the Potency entry in test [1] was “inactive”. Moreover, the Potency is 0.9 nM (active) in [2] (parasite line A); 0.9 nM (active) in test [2] (parasite line B); 0.3 nM (active) in [3]; 0.3 nM (active) in [4]; 0.9 nM (active) in test [5]; 1 nM (active) in test [6]. The Potency in test [7] is 1.1 nM (active); in test [8] it was 1 nM (active); in test [9], 1.5 nM (active); in [10], 1.3 nM (active); in [11], 1.3 nM (active); in [12], 0.4 nM (active). Moreover, the Potency in test [13] is 0.9 nM (active); in [14], 0.9 nM (active); in test [15], 1.1 nM (active); in [16], 0.3 nM (active); in test [17], 0.9 nM (active); in test [18], 1.5 nM (active). For the same molecule, the Potency was 0.3 nM (active) in [19] and 0.9 nM (active) in test [20].

As to `NC(=O)C1CC2(NC(=O)NC2=O)c2cc(F)ccc2O1` (centres undefined), the Potency result in [1], in test [3], in test [4], in test [5], in test [6] and in test [7] was “inactive” each time. Also, the Potency entry in test [8], in test [9], in test [10], in test [11], in test [12] and in [13] was “inactive” each time. Moreover, the Potency result in [14], in test [15], in test [16], in test [17], in test [18] and in test [19] was “inactive” each time. For the same molecule, the Potency entry in test [20] is “inactive”. The figures for the activity, negative = inhibition in test [2] (parasite line A) and in [2] (parasite line B) were 9.13% and 7.45%, respectively.

In the case of `CC[C@@]1(O)C[C@H](O[C@H]2C[C@@H](N(C)C)[C@@H](O[C@H]3C[C@@H](O)[C@@H](O[C@H]4CCC(=O)[C@@H](C)O4)[C@@H](C)O3)[C@@H](C)O2)c2c(cc3c(c2O)C(=O)c2c(O)cccc2C3=O)[C@H]1C(=O)OC`, in test [1], the Potency entry was “inactive”. The Potency in [2] (parasite line A) is 141 nM (active); in test [2] (parasite line B) it was 199 nM (active); in test [3], 126 nM (active); in test [4] it was 39.8 nM (active); in [5], 100 nM (active); in [6] it was 355 nM (active). For the same molecule, the Potency in test [7] was 251 nM (active); in test [8], 199 nM (active); in [9], 1070 nM (active); in test [10] it was 953 nM (active); in test [11], 1510 nM (active); in [12] it was 849 nM (active). Moreover, the Potency in [13] is 35.5 nM (active); in test [14] it was 178 nM (active); in [15] it was 251 nM (active); in [16], 39.8 nM (active); in test [17], 178 nM (active); in [18] it was 953 nM (active). Moreover, the Potency in [19] is 141 nM (active); in [20], 158 nM (active).
